Data as given in the antibiotic and cytotoxicity screens of Wong et al. (2023).
Hit rate of the full screen: of about 39,000 compounds, about 3,300 (8.5%) were called active. The full list was thinned out, with actives kept by preference.

The compounds below were run on HepG2 (assay: cytotoxicity call (relative viability < 0.9)). Details: 10 µM.

| Structure (SMILES) | cytotoxicity call |
| --- | --- |
| Cc1nc2ccc([N+](=O)[O-])cc2s1 | inactive |
| C[C@H](CO)N1C[C@H](C)[C@H](CN(C)Cc2ccc(Cl)c(Cl)c2)Oc2ccc(NS(=O)(=O)c3ccccc3)cc2C1=O | inactive |
| O=C(NC(CO)C(O)c1ccc([N+](=O)[O-])cc1)C(Cl)Cl (configuration not stated) | active |
| CCC(=O)Nc1ccc2c(c1)C(=O)N(C)C[C@@H](OC)[C@@H](C)CN(C(=O)CN1CCOCC1)[C@@H](C)CO2 | inactive |
| C[C@H](CO)N1C[C@H](C)[C@@H](CN(C)S(=O)(=O)c2cn(C)cn2)Oc2ccc(NC(=O)Cn3cnnn3)cc2CC1=O | inactive |
| C[C@@H]1CN([C@H](C)CO)C(=O)c2cc(NC(=O)Cc3ccccc3)ccc2O[C@@H](C)CCCCO[C@@H]1CN(C)Cc1ccncc1 | inactive |
| O=c1[nH]c(=O)n(C2CC(O)C(CO)O2)cc1C(F)(F)F (configuration not stated) | inactive |
| CC(C)N1C[C@H](CN(C)Cc2ccc(Oc3ccccc3)cc2)Oc2c(NC(=O)c3ccncc3)cccc2C1=O | inactive |
| C[C@@H]1CN([C@@H](C)CO)C(=O)c2cc(NC(=O)C3CCCCC3)ccc2O[C@@H](C)CCCCO[C@@H]1CN(C)Cc1ccncc1 | inactive |
| C[C@@H]1CN([C@H](C)CO)C(=O)c2cc(NC(=O)Cn3cnnn3)ccc2O[C@@H]1CN(C)Cc1ccc(C(=O)O)cc1 | inactive |
| Cc1cccc(NC(=O)CN2C(=O)CNC2=O)c1 | inactive |
| O=C(C[C@H]1C[C@@H]2c3cc(NC(=O)Cc4ccncc4)ccc3O[C@@H]2[C@@H](CO)O1)NCc1ccc2c(c1)OCO2 | inactive |
| Cc1noc(C)c1S(=O)(=O)N(C)C[C@@H]1Oc2ccc(NC(=O)NC3CCCCC3)cc2CC(=O)N([C@@H](C)CO)C[C@H]1C | inactive |
| O=C(C[C@@H]1CC[C@H]2[C@@H](COC[C@H](O)CN2C(=O)Nc2ccc(Cl)cc2)O1)NCCc1ccncc1 | inactive |
| COc1ccc(S(=O)(=O)Nc2ccc3c(c2)C(=O)N([C@H](C)CO)C[C@@H](C)[C@H](CN(C)Cc2ccc(C(F)(F)F)cc2)OCCCC[C@@H](C)O3)cc1 | active |
| CC(C)NC(=O)N(C)C[C@H]1Oc2ccc(NC(=O)Cn3cnnn3)cc2C(=O)N([C@@H](C)CO)C[C@H]1C | inactive |
| O=C(NCc1ccccc1)OCCO | inactive |
| CCNC(=O)[C@@H]1[C@@H](CO)[C@@H]2Cn3c(ccc(C4=CCCC4)c3=O)[C@H]1N2S(=O)(=O)c1cn(C)cn1 | inactive |
| O=C(C[C@@H]1CC=CCC[C@H](Cc2ccc(F)cc2)C(=O)OC[C@H](Cc2c[nH]c3ccccc23)NC1=O)N[C@H](CO)Cc1ccccc1 | active |
| Cc1ccc(S(=O)(=O)Nc2ccc3c(c2)C(=O)N([C@H](C)CO)C[C@H](C)[C@@H](CN(C)C(=O)Nc2ccc(F)cc2)OCCCC[C@H](C)O3)cc1 | active |
| C[C@H]1CN([C@@H](C)CO)C(=O)c2c(c3ccccc3n2C)-c2ccccc2CO[C@@H]1CN(C)Cc1ccc(O)cc1 | inactive |
| C[C@H](CO)N1C[C@H](C)[C@@H](CN(C)Cc2ccc(C(F)(F)F)cc2)OCCCC[C@H](C)Oc2ccc(NC(=O)Nc3ccccc3)cc2C1=O | active |
| CN(C)C(=O)C[C@@H]1CC[C@@H](NC(=O)C2CCOCC2)[C@H](CO)O1 | inactive |

| Structure (SMILES) | cytotoxicity call |
| --- | --- |
| COc1ccc(NC(=O)N(C)C[C@@H]2OCCCC[C@@H](C)Oc3ccc(NC(=O)Nc4cccc5ccccc45)cc3C(=O)N([C@H](C)CO)C[C@@H]2C)cc1 | inactive |
| O=S(=O)(NCCCN(C/C=C/c1ccc(F)cc1)C/C=C/c1ccc(F)cc1)c1cccc2cnccc12 | inactive |
| C[C@@H]1CCCCO[C@@H](CN(C)Cc2ccccc2)[C@@H](C)CN([C@@H](C)CO)C(=O)c2cc(NS(=O)(=O)c3ccc(Cl)cc3)ccc2O1 | inactive |
| C[C@H](CO)N1C[C@H](C)[C@@H](CN(C)C(=O)Nc2cccc3ccccc23)Oc2c(NC(=O)Nc3cccc4ccccc34)cccc2C1=O | inactive |
| COc1ccc(NC(=O)N(C)C[C@@H]2OCCCC[C@H](C)Oc3ccc(NS(=O)(=O)c4ccc(Cl)cc4)cc3C(=O)N([C@H](C)CO)C[C@@H]2C)cc1 | inactive |
| COc1ccc(S(=O)(=O)Nc2ccc3c(c2)C(=O)N([C@H](C)CO)C[C@H](C)[C@H](CN(C)Cc2ccc(C(F)(F)F)cc2)OCCCC[C@H](C)O3)cc1 | inactive |
| C[C@@H]1CN([C@H](C)CO)C(=O)c2cc(NS(=O)(=O)c3ccccc3)ccc2O[C@H]1CN(C)Cc1ccc(Oc2ccccc2)cc1 | inactive |
| Cc1nn(C)cc1NC(=O)C[C@H]1CC[C@H]2[C@@H](COc3ccc(NC(=O)C4CCOCC4)cc3C(=O)N2C)O1 | inactive |
| COC(=O)[C@H]1CCCNC1=O | inactive |
| C[C@H](CO)N1C[C@H](C)[C@H](CN(C)Cc2ccc(C(=O)Nc3ccccc3N)cc2)Oc2c(NC(=O)NC3CCCCC3)cccc2C1=O | active |
| COc1cccc(NC(=O)N[C@@H]2CC[C@@H](CC(=O)N3CCN(C)CC3)O[C@@H]2CO)c1 | active |
| COc1ccc(S(=O)(=O)N(C)C[C@H]2Oc3ccc(NS(C)(=O)=O)cc3CC(=O)N([C@@H](C)CO)C[C@@H]2C)cc1 | inactive |
| C[C@H](CO)N1C[C@H](C)[C@H](CN(C)S(=O)(=O)c2cccs2)Oc2ccc(NS(=O)(=O)c3ccc(F)cc3)cc2CC1=O | inactive |
| CO[C@H]1O[C@H](CO)[C@@H](OC(=O)Nc2ccccc2)[C@@H]2OC(=O)[C@@H](Cc3ccc4ccccc4c3)C/C=C/C[C@H](Cc3ccc4ccccc4c3)C(=O)O[C@@H]12 | inactive |
| COc1ccc2c3c([nH]c2c1)[C@H](CO)N(C[C@]13CCN(CC1)Cc1cc(on1)-c1ccccc1)C(=O)Nc1ccc(cc1)F | inactive |
| C[C@H]1CN([C@@H](C)CO)C(=O)c2cccc(NC(=O)c3ccncc3)c2O[C@@H]1CN(C)Cc1ccc(-c2ccccc2)cc1 | inactive |
| C[C@H]1CN([C@@H](C)CO)C(=O)c2cc(NS(=O)(=O)c3cccs3)ccc2O[C@@H]1CN(C)C(=O)Nc1cccc2ccccc12 | inactive |
| C[C@@H]1CN([C@H](C)CO)C(=O)Cc2cc(NS(=O)(=O)c3cn(C)cn3)ccc2O[C@@H]1CN(C)CC1CC1 | inactive |
| Nc1ccc(-c2ccco2)cc1 | inactive |
| C[C@H]1CCCCO[C@@H](CN(C)S(=O)(=O)c2ccccc2)[C@@H](C)CN([C@@H](C)CO)C(=O)c2cc(NC(=O)C3CCCCC3)ccc2O1 | inactive |
| Cc1noc(C)c1S(=O)(=O)N(C)C[C@@H]1Oc2c(NS(=O)(=O)c3cn(C)cn3)cccc2C(=O)N([C@H](C)CO)C[C@@H]1C | inactive |
| C[C@@H]1CCCCO[C@@H](CN(C)CC2CCCCC2)[C@@H](C)CN([C@H](C)CO)C(=O)c2cc(NC(=O)Nc3ccccc3)ccc2O1 | active |
| C/C=C/C[C@@H](C)[C@@H](O)[C@H]1C(=O)N[C@@H](CC)C(=O)N(C)CC(=O)N(C)[C@@H]([C@@H](C)CC)C(=O)N[C@@H](C(C)C)C(=O)N(C)[C@@H](CC(C)C)C(=O)N[C@@H](C)C(=O)N[C@H](C)C(=O)N(C)[C@@H](CC(C)C)C(=O)N(C)[C@@H](CC(C)C)C(=O)N(C)[C@@H](C(C)C)C(=O)N1C | inactive |

| Structure (SMILES) | cytotoxicity call |
| --- | --- |
| C[C@@H]1CN([C@H](C)CO)C(=O)c2cccc(NC(=O)Nc3cccc4ccccc34)c2O[C@H]1CN(C)C(=O)Nc1ccc(C(F)(F)F)cc1 | inactive |
| COC(=O)c1[nH]c(C(=O)OC)c(O)c1O | inactive |
| C[C@@H]1CN([C@@H](C)CO)S(=O)(=O)c2ccc(C#Cc3ccccc3)cc2O[C@@H]1CN(C)S(=O)(=O)c1ccccc1F | inactive |
| C[C@@H]1CCCCO[C@@H](CN(C)C(=O)c2ccccc2)[C@H](C)CN([C@H](C)CO)C(=O)c2cc(NC(=O)Nc3ccc4c(c3)OCO4)ccc2O1 | inactive |
| C[C@@H]1CCCCO[C@H](CN(C)C(=O)Nc2cccc3ccccc23)[C@@H](C)CN([C@@H](C)CO)C(=O)c2cc(NC(=O)CCCN(C)C)ccc2O1 | inactive |
| CC(C)C[C@@H]1NC(=O)[C@H]2C[C@@H](C(=O)NCCCC[N+](C)(C)C)[C@@H](c3cccc(OCCO)c3)N2C1=O | inactive |
| C[C@H](CO)N1C[C@H](C)[C@@H](CN(C)C(=O)Nc2cccc3ccccc23)Oc2ccc(NC(=O)Cc3ccccc3)cc2CC1=O | inactive |
| Cc1ccc(S(=O)(=O)N(C)C[C@@H]2Oc3ccc(N(C)C)cc3CC(=O)N([C@@H](C)CO)C[C@@H]2C)cc1 | active |
| C[C@@H]1CCCCO[C@H](CN(C)CC2CC2)[C@H](C)CN([C@H](C)CO)C(=O)c2cc(NC(=O)Nc3ccc(C(F)(F)F)cc3)ccc2O1 | active |
| CCOC(=O)N[C@H]1CCS(=O)(=O)C1 | inactive |
| COCCCCC(=NOCCN)c1ccc(C(F)(F)F)cc1.O=C(O)C=CC(=O)O | active |
| COc1ccc2c3c([nH]c2c1)[C@H](CO)N(C[C@]13CCN(CC1)C(=O)c1ccccc1F)C(=O)Nc1ccc(cc1)F | inactive |
| C[C@H](CO)N1C[C@H](C)[C@H](CN(C)Cc2ccc3c(c2)OCO3)OCCCC[C@H](C)Oc2ccc(NC(=O)Nc3cccc4ccccc34)cc2C1=O | active |
| COc1ccc(C#Cc2cnc3c(c2)C(=O)N([C@H](C)CO)C[C@H](C)[C@H](CN(C)S(=O)(=O)c2cccc(F)c2)O3)cc1OC | inactive |
| O=C(C[C@@H]1CC[C@@H]2[C@H](COC[C@H](O)CN2C(=O)c2ccncc2)O1)NC1CCC1 | inactive |
| OCCC[C@@H](O)c1ccc(OCCO)cc1 | inactive |
| C[C@@H]1CN([C@@H](C)CO)C(=O)Cc2cc(NS(=O)(=O)c3cn(C)cn3)ccc2O[C@@H]1CN(C)S(=O)(=O)c1ccc(Cl)cc1 | inactive |
| C[C@H]1CN([C@@H](C)CO)S(=O)(=O)c2ccc(C#Cc3ccncc3)cc2O[C@H]1CN(C)C(=O)C1CCOCC1 | active |
| C[C@@H]1CN([C@H](C)CO)S(=O)(=O)c2ccc(C3=CCCCC3)cc2O[C@H]1CN(C)S(=O)(=O)c1cn(C)cn1 | inactive |
| C[C@H]1CN([C@@H](C)CO)C(=O)c2cccc(NC(=O)c3cnccn3)c2O[C@H]1CN(C)Cc1ccccc1 | inactive |
| C[C@@H]1CN([C@@H](C)CO)C(=O)c2cc(NC(=O)Cn3cnnn3)ccc2O[C@@H]1CN(C)C(=O)Nc1cccc2ccccc12 | inactive |
| C[C@H]1CCCCO[C@@H](CN(C)Cc2ccc3c(c2)OCO3)[C@@H](C)CN([C@@H](C)CO)C(=O)c2cc(NS(=O)(=O)c3ccccc3)ccc2O1 | inactive |
